Results filed as inconclusive are left out. A number with no mark means an inactive call. Calls of active or inactive are those of the source. Calls follow the shape of the dose curve; as a rule, active = well fitted cell-killing curve with a large enough effect; inconclusive = small, poorly fitted or top-dose-only effect, or effect the other way; inactive = no such curve, though single readings can be large or run the other way.
Potency is read from the fitted curve at half-maximal effect.

A short description of this test: Quantitative High-Throughput drug screen in 47 multiple myeloma cell lines against the NCATS MIPE library collection: KMS27_JCRB cell viability assay (AID 1918970). Also: nearly all actives have a fitted effect of over 30% in size. Conditions: KMS27 myeloma cells, CellTiter-Glo ATP viability, 48 h; viability (% of DMSO): at 45.8 µM (top of the series). The text has this:
PI: Beverly A. Mock Ph.D.
Laboratory of Cancer Biology and Genetics,
Center for Cancer Research, National Cancer Institute,
National Institute of Health, Bethesda, Maryland
Drug resistance and disease progression are common in multiple myeloma (MM) patients, underscoring the need for new therapeutic combinations. […] We hypothesized that effective combinations would reduce MYC expression and enhance p16 activity. […] These preclinical data identify potentially useful drug combinations for evaluation in drug-resistant MM and reveal potential mechanisms of combined drug sensitivity.
Described herein is the primary MIPE qHTS used to cherrypick compounds. Validated compounds were then further tested for potential synergistic activiy.
[1] Peat TJ, Gaikwad SM, Dubois W, Gyabaah-Kessie N, Zhang S, Gorjifard S, Phyo Z, Andres M, Hughitt VK, Simpson RM, Miller MA, Girvin AT, Taylor A, Williams D, D'Antonio N, Zhang Y, Rajagopalan A, Flietner E, Wilson K, Zhang X, Shinn P, Klumpp-Thomas C, McKnight C, Itkin Z, Chen L, Kazandijian D, Zhang J, Michalowski AM, Simmons JK, Keats J, Thomas CJ, Mock BA. Drug combinations identified by high-throughput screening promote cell cycle transition and upregulate Smad pathways in myeloma. […] Epub 2023 Jun 24. PMID: 37356470; PMCID: PMC10408729.
SEQUENCE No. (e.g., 1, 2, 3, etc.); […] (e.g., Cells, Incubation, Reagent, etc.); VALUE and DESCRIPTION.
1; Cells; 5 uL; white, solid bottom 1536-well Greiner assay plate.
2; Compounds; 23 nL; Kalypsis pin tool (Wako USA) equipped with a 1536-well pin head to transfer to the assay plates.
3; Incubation; 48 hours; 37C incubation.
4; Reagent;5uL; CellTiter Glo (Promega).
5; Detector; 425V; Luminescence; Viewlux PerkinElmer.
NOTES (numbers refer to Sequence numbers above)
1. The cell-based screening methods employed in this study were like those previously published. Briefly, the corresponding myeloma cell lines were screened in 1,536-well plates with 500 cells, 5-uL per well for inhibition of cell viability (assessed by measuring ATP levels with CellTiterGlo).
2. NCATS MIPE 4.0 library of approved and investigational drugs were added using the Kalypsis pin tool. Wells treated with DMSO only for 100% viability and media only wells for 0% viability were used as controls.
3. The assay plates were covered and incubated for 48 hours in a 37C, 5% CO2 incubator with controlled humidity.
4. After 48 hours, CellTilter-GloTM luminescent substrate mix (Promega) reagent was added to the assay plate and plates we incubated for 5 min at room temperature.
5. Signal was measured as median relative luminescence units on a ViewLux (PerkinElmer) multiplate reader.
[1] Heske CM, Davis MI, Baumgart JT, Wilson K, Gormally MV, Chen L, Zhang X, Ceribelli M, Duveau DY, Guha R, Ferrer M, Arnaldez FI, Ji J, Tran HL, Zhang Y, Mendoza A, Helman LJ, Thomas CJ. Matrix Screen Identifies Synergistic Combination of PARP Inhibitors and Nicotinamide Phosphoribosyltransferase (NAMPT) Inhibitors in Ewing Sarcoma. Clin Cancer Res. 2017 Dec 1;23(23):7301-7311. doi: 10.1158/1078-0432.CCR-17-1121. Epub 2017 Sep 12. PMID: 28899971; PMCID: PMC6636827.
(In general: ATP-based viability assays read luminescence as a measure of living cells.)
On to `CC(=O)O[C@]1(C(C)=O)CC[C@H]2[C@@H]3C=C(Cl)C4=CC(=O)[C@@H]5C[C@H]5[C@]4(C)[C@@H]3CC[C@@]21C`, for which the Potency was 18.7 µM (active).
Still for that read-out and setting: for `CCC[C@H](N[C@@H](C)C(=O)N1[C@@H]2CCCC[C@H]2C[C@H]1C(=O)O)C(=O)OCC` the value was 14.8 µM (active); for `C=C1[C@H](n2cnc3c(=O)[nH]c(N)nc32)C[C@H](O)[C@H]1CO`, 5.9 µM (active).
Same read-out and setting: to `COc1c(C)cnc(Cn2cnc3c(Cl)nc(N)nc32)c1C` belongs 0.209 µM (active).
As for `O=C(NCCCCN1CCOCC1)c1cc2ccccc2o1`, the “viability (% of DMSO)” value was 117%.
`O=C(c1ccc(F)c(F)c1Nc1ccc(I)cc1F)N1CC(O)([C@H]2CCCCN2)C1`: the Potency was 0.264 µM (active).
The same measure, in the same setting: for `O=C1CN2Cc3c(ccc(Cl)c3Cl)N=C2N1` the value was 0.296 µM (active).
On to `CN[C@H]1[C@@H](O[C@@H]2[C@H](O[C@@H]3[C@@H](O)[C@@H](O)[C@@H](N=C(N)N)[C@@H](O)[C@@H]3N=C(N)N)O[C@H](C)[C@@]2(O)C=O)O[C@@H](CO)[C@@H](O)[C@H]1O`, for which the “viability (% of DMSO)” value is 119% [at 15.3 µM].
Regarding `C[C@@H](N)c1ccc(C(=O)Nc2ccnc3[nH]ccc23)cc1`, the Potency was 18.7 µM (active).
On to `O=C(c1ccc(C(=O)N2CCC(N3CCCC3)CC2)c(Nc2ccccc2)c1)N1CCC(N2CCCC2)CC1`, for which the “viability (% of DMSO)” value was 128%.
The same measure, in the same setting: for `NCC1CCC(C(=O)O)CC1` (stereo not given) the value was 131%.
Consider `CNC(=O)c1ccc2c(C(=Nc3cccc(CN(C)C)c3)c3ccccc3)c(O)[nH]c2c1`, for which the Potency is 2.35 µM (active).
In the case of `CN(C)CCN(Cc1ccc(Cl)cc1)c1ccccn1`, the “viability (% of DMSO)” value is 119%.
Still for that read-out and setting: to `O=c1[nH]c(=O)n([C@H]2C[C@@H](O)[C@@H](CO)O2)cc1I` belongs 108%; to `CC(=O)OCC(=O)[C@@]1(O)CC[C@H]2[C@@H]3CCC4=CC(=O)C=C[C@]4(C)[C@@H]3[C@@H](O)C[C@@]21C`, 123%.
Take `COC(=O)Nc1ccc(-c2nc(N3CCOCC3)c3cnn(C4CCN(C(=O)OC)CC4)c3n2)cc1`: the Potency was 0.0833 µM (active).
Still for that read-out and setting: for `CSc1cccc(Nc2ncc3cc(-c4c(Cl)cccc4Cl)c(=O)n(C)c3n2)c1` the value was 0.0662 µM (active).
For `CC(NCCc1ccc(O)cc1)C(O)c1ccc(O)cc1` (stereo not given), the “viability (% of DMSO)” value is 97.9%.
On the same count and under the same terms, to `CCCCC(C=O)NC(=O)C(CC(C)C)NC(=O)OCc1ccccc1` (stereo not given) belongs 108%.
As for `OC[C@H]1O[C@@H](OCCc2ccc(O)cc2)[C@H](O)[C@@H](O)[C@H]1O`, the “viability (% of DMSO)” value is 95.5%.
Regarding `CC1CNc2c(cccc2S(=O)(=O)N[C@@H](CCCN=C(N)N)C(=O)N2CC[C@@H](C)C[C@@H]2C(=O)O)C1` (stereo not given in full), the Potency is 14.8 µM (active).
Still for that read-out and setting: for `CNC(=O)[C@H](CC1=CN=C2C=CCC=C12)NC(=O)[C@@H](CC(=O)NO)CC(C)C` the value was 0.0935 µM (active); for `Nc1ncnc2c1ncn2[C@@H]1O[C@H](CO)[C@@H](O)[C@@H]1O`, 0.418 µM (active).
For the compound `CC(C)N(CCCNC(=O)Nc1ccc(C(C)(C)C)cc1)C[C@H]1O[C@@H](n2cc(Br)c3c(N)ncnc32)[C@H](O)[C@H]1O`, the “viability (% of DMSO)” value was 124%.
Regarding `O=[N+]([O-])c1ccc(Nc2ccccc2-c2ccccc2)c2nonc12`, the Potency was 20.9 µM (active).
As to `CNC(=O)c1cc(COc2nnc(Nc3ccc(Cl)cc3)c3ccoc23)ccn1`, the “viability (% of DMSO)” value was 141%.
With `CC=C(C(=CC)c1ccc(O)cc1)c1ccc(O)cc1`, the Potency is 11.8 µM (active).
Turning to `CN1C(=O)C(Cc2c[nH]c3ccccc23)NC1=S` (stereo not given), the “viability (% of DMSO)” value was 91%.
Turning to `COc1nc(C)cnc1NS(=O)(=O)c1cccnc1-c1ccc(-c2nnco2)cc1`, the “viability (% of DMSO)” value was 128%.
The same measure, in the same setting: to `Cc1c(-c2cccc3c(CCCOc4cccc5ccccc45)c(C(=O)O)n(Cc4cccnc4)c23)c(COc2ccc(N3CCN([S+](=O)([O-])N(C)C)CC3)cc2)nn1C` belongs 90.9%.
Consider `Cc1nc(NC(=O)N2CCC[C@@H]2C(N)=O)sc1-c1csc(C(C)(C)C)n1`, for which the Potency is 2.35 µM (active).
`O=S(=O)(NCCNCC=Cc1ccc(Br)cc1)c1cccc2cnccc12`: the Potency is 13.2 µM (active).
Consider `CCCCC[C@H](O)C=C[C@H]1[C@H](O)CC(=O)[C@H]1CCCCCCC(=O)O`, for which the “viability (% of DMSO)” value was 133%.
Same read-out and setting: to `C=C1c2cccc(O)c2C(O)=C2C(=O)[C@@]3(O)C(O)=C(C(N)=O)C(=O)[C@@H](N(C)C)[C@@H]3[C@@H](O)[C@H]12` belongs 120%.
Still for that read-out and setting: to `O=C(O)C1=NC(C(=O)O)CC(C=CN2c3cc(O)c(OC4OC(CO)C(O)C(O)C4O)cc3CC2C(=O)O)=C1` (stereo not given) belongs 148%; to `C[C@@H](O[C@H]1OCCN(Cc2n[nH]c(=O)[nH]2)[C@@H]1c1ccc(F)cc1)c1cc(C(F)(F)F)cc(C(F)(F)F)c1`, 119%.
Same read-out and setting: to `COc1ccc(C=CC(=O)Nc2ccccc2C(=O)O)cc1OC` belongs 123%.
Consider `CO[C@H]1/C=C\O[C@@]2(C)Oc3c(C)c(O)c4c(O)c(c5c(nc6cc(C)ccn65)c4c3C2=O)NC(=O)C(C)=CC=C[C@H](C)[C@H](O)[C@@H](C)[C@@H](O)[C@@H](C)[C@H](OC(C)=O)[C@H]1C`, for which the Potency is 18.7 µM (active).
On the same count and under the same terms, for `C[C@H]1[C@H](O)O[C@@H]2O[C@@]3(C)CC[C@@H]4[C@H](C)CC[C@@H]1[C@@]24OO3` the value was 13.2 µM (active).
Turning to `CCOC(=O)[C@H]1O[C@H]1C(=O)N[C@@H](CC(C)C)C(=O)NCCC(C)C`, the “viability (% of DMSO)” value is 104%.
